Assay in all cases: NCI-60 one-dose screen, 48 h (100 = growth as untreated, 0 = no growth, -100 = all killed)
Settings in all cases: 10 µM

In assay [1] the test system is DU-145 prostate.
For assay [2], the system named is K-562 leukemia.
Assay [3] concerns MALME-3M melanoma.
Assay [4] has as its system MDA-MB-231 breast.
In assay [5] the test system is RXF 393 renal.
Assay [6] has as its system SF-268 CNS.
Assay [7] deals with SF-295 CNS.
In assay [8] the test system is SF-539 CNS.
The test system of assay [9] is UACC-257 melanoma.
The subject of assay [10] is M14 melanoma.
Assay [11] concerns HCT-15 colon.
The subject of assay [12] is HT29 colon.
The test system of assay [13] is SNB-75 CNS.
The subject of assay [14] is SNB-19 CNS.
Assay [15] deals with U251 CNS.
Assay [16] deals with PC-3 prostate.
For assay [17], the system named is SK-MEL-5 melanoma.
The subject of assay [18] is UACC-62 melanoma.
Assay [19] relates to LOX IMVI melanoma.
Assay [20] relates to SK-MEL-28 melanoma.

This passage reports growth results from PubChem BioAssay (NCI).

The panel holds about 83,000 compounds, 20% with a hit somewhere; the sample as a whole holds those more often.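 Percent growth is the endpoint: 0 to 100 indicates growth inhibition (40 means 60% inhibition), 0 means no net growth, and negative values indicate cell death.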 Values without a mark were called inactive. Calls of active or inactive are those of the source. The calls were made as follows: active = growth percent below 10; inactive = the rest.

On to `CCOC(=O)c1cc(C(=O)c2cc(OC)c(OC)c(OC)c2)n2ncc3ccccc3c12`, for which the growth in [1] is 83.6%; in assay [2], 23%; in assay [3], 70.5%; in assay [4], 98.7%; in [5] it was 88.3%; in assay [6] it was 84%. Moreover, the growth in [7] was 72.5%; in [8], 86.7%; in assay [9], 57.1%; in assay [10], 50.2%; in assay [11], 58.5%; in [12], 29.6%. For the same compound, the growth in assay [13] was 79.5%; in assay [14] it was 88.2%; in assay [15], 81%; in assay [16] it was 54.6%; in assay [17] it was 34.5%; in [18], 70.2%. Moreover, the results for the growth in assay [19] and in assay [20] were 66.3% and 90.9%, respectively.
As for `S=c1cnc2ccccc2[nH]1`, the growth is 103% in assay [1]; 99.8% in [2]; 84.6% in assay [3]; 111% in assay [4]; 114% in [5]; 95.7% in [6]. Moreover, the growth in [7] was 103%; in [8] it was -10.4% (active); in [9], 99.1%; in [10], 89%; in [11] it was 102%; in assay [12], 93.7%. The growth in assay [13] is 86.5%; in assay [14] it was 109%; in [15], 95.5%; in [16] it was 86.1%; in [17], 97.6%; in assay [18], 98.8%. Further, the results for the growth in [19] and in assay [20] were 94.3% and 108%, respectively.
For the compound `Nc1nc(-c2ccc(Cl)cc2)cc(-c2cc3ccccc3oc2=O)n1`, the growth in assay [1] is 106%; in assay [2] it was 114%; in assay [3] it was 80%; in assay [4], 93.9%; in assay [5], 112%; in assay [6], 104%. Also, the growth in assay [7] is 89.1%; in [8], 117%; in assay [9], 132%; in [10], 95.3%; in assay [11], 102%; in assay [12], 93.5%. Further, the growth was 68.4% in [13]; 94% in [14]; 99.4% in [15]; 97.8% in assay [16]; 91.2% in assay [17]; 92.5% in assay [18]. The growth in assay [19] was 92.8%; in assay [20] it was 110%.
`O=C1c2ccccc2C(=O)c2c1ccc(C(Br)Br)c2[N+](=O)[O-]`: the growth was 59.4% in assay [1]; -7.68% (active) in [2]; -17.5% (active) in assay [3]; -21.4% (active) in [4]; 48.6% in assay [5]; 19.1% in [6]. Also, the growth was 92.8% in assay [7]; 90.2% in assay [8]; 95.2% in assay [9]; 36.6% in [10]; 38.3% in assay [11]; 46.1% in assay [12]. The growth in [13] was 109%; in [14] it was 60.9%; in [15] it was 9.58% (active); in [16], 19.2%; in assay [17] it was 60.8%; in [18], 27.6%. For the same compound, the growth in [19] is -65.3% (active); in assay [20] it was 102%.
With `COc1ccc(-c2cc(-c3ccc(Cl)cc3)nc(SCCCC(=O)NO)n2)cc1`, the growth is 9.82% (active) in [1]; 7.35% (active) in [2]; -11.8% (active) in [3]; 1.61% (active) in assay [4]; -21% (active) in [5]; 2.08% (active) in assay [6]. Further, the growth is -19.1% (active) in [7]; 4.55% (active) in assay [8]; 3.4% (active) in assay [9]; -31.1% (active) in assay [10]; 14.5% in assay [11]; 13.3% in assay [12]. Also, the growth was -6% (active) in [13]; 13.5% in assay [14]; 5.21% (active) in assay [15]; 0.504% (active) in assay [16]; -52.5% (active) in [17]; -57.2% (active) in [18]. The figures for the growth in [19] and in assay [20] were -24.9% (active) and 31.9%, respectively.
For the compound `O=[N+]([O-])c1ccc2ncccc2c1Cl`, the growth in [1] is -26% (active); in [2] it was 12.1%; in assay [3], 69%; in assay [4], 21.2%; in [5] it was 91.2%; in [6] it was 38.9%. The growth in assay [7] was -0.464% (active); in assay [8] it was 12.9%; in assay [9], 62.2%; in [10], 49.5%; in assay [11] it was 13.2%; in assay [12] it was 9.81% (active). Further, the growth was 73.9% in assay [13]; 62.7% in assay [14]; 35.9% in assay [15]; 38.5% in assay [16]; 89.3% in assay [17]; 54.7% in assay [18]. The growth in assay [19] is 20.9%; in [20] it was 76.2%.
On to `CCC(c1ccc(OC)cc1)C(CC)c1ccc(O)c(CN2CCN(C)CC2)c1` (stereo not given), for which the growth is 92.4% in assay [1]; 9.45% (active) in assay [2]; 6.2% (active) in assay [3]; 56.3% in assay [4]; 39.3% in assay [5]; 80.6% in [6]. The growth in [7] was 28.9%; in assay [8] it was 67.4%; in assay [9], -5.73% (active); in [10] it was -19.5% (active); in assay [11], 1.58% (active); in assay [12] it was 12.1%. Also, the growth in assay [13] was 56.9%; in assay [14], 74.5%; in [15], 29.8%; in assay [16] it was 45.1%; in [17], 4.57% (active); in [18], -30.5% (active). Moreover, the growth in assay [19] is 46.2%; in [20], -13.2% (active).
